According to PubChem BioAssay (NCI):
This is part of a sample that, as a whole, favours compounds with a hit. Of some 83,000 tested, about 20% had one in any assay.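 Step 1: grow cells in 96-well plates. Step 2: add test compound at a single concentration. Step 3: incubate 48 h. Step 4: record percent growth.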 Calls of active or inactive are those of the source. Rule for the calls: active = growth percent below 10; inactive = the rest.

Assays:
Assay in all cases: NCI-60 one-dose screen, 48 h (100 = growth as untreated, 0 = no growth, -100 = all killed)
Conditions in all cases: 10 µM unless noted
NCI-H23 lung = tested on: NCI-H23 lung
NCI-H226 lung = tested on: NCI-H226 lung
NCI-H322M lung = tested on: NCI-H322M lung
HOP-62 NSCLC = tested on: HOP-62 NSCLC
NCI-H460 lung = tested on: NCI-H460 lung
NCI-H522 lung = tested on: NCI-H522 lung
A549/ATCC NSCLC = tested on: A549/ATCC NSCLC
786-0 renal = tested on: 786-0 renal
COLO 205 colon = tested on: COLO 205 colon
DU-145 prostate = tested on: DU-145 prostate
K-562 leukemia = tested on: K-562 leukemia
MALME-3M melanoma = tested on: MALME-3M melanoma
MDA-MB-231 breast = tested on: MDA-MB-231 breast
RXF 393 renal = tested on: RXF 393 renal
SF-268 CNS = tested on: SF-268 CNS
SF-295 CNS = tested on: SF-295 CNS
SF-539 CNS = tested on: SF-539 CNS
UACC-257 melanoma = tested on: UACC-257 melanoma
M14 melanoma = tested on: M14 melanoma
HCT-15 colon = tested on: HCT-15 colon

Measured: growth

CCCCN(CCCC)CCCOC(=O)c1ccc(N)cc1
inactive: NCI-H23 lung 96.1% | NCI-H226 lung 76.8% | NCI-H322M lung 98.2% | HOP-62 NSCLC 88.7% | NCI-H460 lung 78.4% | NCI-H522 lung 67% | A549/ATCC NSCLC 70.9% | 786-0 renal 95.4% | COLO 205 colon 57.3% | DU-145 prostate 88.2% | K-562 leukemia 96.5% | MALME-3M melanoma 93% | MDA-MB-231 breast 86.8% | RXF 393 renal 92.1% | SF-268 CNS 96.3% | SF-295 CNS 84.5% | SF-539 CNS 94.4% | UACC-257 melanoma 88% | M14 melanoma 93.7% | HCT-15 colon 101%

COc1cccc2c1O/C(=C\c1c([N+](=O)[O-])ncn1C)C2=O
inactive: NCI-H23 lung 99.8% | NCI-H226 lung 96.9% | NCI-H322M lung 84.7% | HOP-62 NSCLC 105% | NCI-H460 lung 109% | NCI-H522 lung 84.3% | A549/ATCC NSCLC 99.8% | 786-0 renal 96.1% | COLO 205 colon 109% | DU-145 prostate 102% | K-562 leukemia 89.9% | MALME-3M melanoma 92.4% | MDA-MB-231 breast 119% | RXF 393 renal 113% | SF-268 CNS 98.3% | SF-295 CNS 98.2% | SF-539 CNS 100% | UACC-257 melanoma 93.5% | M14 melanoma 103% | HCT-15 colon 91.4%

N=c1ccn2c(n1)O[C@@H]1[C@@H](O)[C@H](CO)O[C@@H]12
inactive: NCI-H23 lung 33.3% | NCI-H226 lung 92.4% | NCI-H322M lung 82.2% | HOP-62 NSCLC 47.7% | NCI-H460 lung 12.3% | NCI-H522 lung 39.4% | A549/ATCC NSCLC 22.2% | 786-0 renal 31.1% | COLO 205 colon 49.3% | DU-145 prostate 51.4% | K-562 leukemia 67.1% | MALME-3M melanoma 59.1% | MDA-MB-231 breast 91.7% | RXF 393 renal 96.4% | SF-268 CNS 65.8% | SF-295 CNS 88.7% | SF-539 CNS 98.4% | UACC-257 melanoma 70.3% | HCT-15 colon 64.4%
active: M14 melanoma -1.79%

CCCn1cnc2c1c(=O)n(CCCCC(C)=O)c(=O)n2C
inactive: NCI-H23 lung 105% | NCI-H226 lung 100% | NCI-H322M lung 97.4% | HOP-62 NSCLC 101% | NCI-H460 lung 103% | NCI-H522 lung 113% | A549/ATCC NSCLC 95.8% | 786-0 renal 104% | COLO 205 colon 104% | DU-145 prostate 118% | K-562 leukemia 90.9% | MALME-3M melanoma 113% | MDA-MB-231 breast 104% | RXF 393 renal 103% | SF-268 CNS 99.3% | SF-295 CNS 118% | SF-539 CNS 101% | UACC-257 melanoma 102% | M14 melanoma 104% | HCT-15 colon 103%

COc1ccc(OC)c(NC(=O)c2cc3oc4ccccc4c3cc2O)c1
inactive: NCI-H23 lung 87.4% | NCI-H226 lung 90.7% | NCI-H322M lung 101% | HOP-62 NSCLC 72.4% | NCI-H460 lung 100% | NCI-H522 lung 90.6% | A549/ATCC NSCLC 88.4% | 786-0 renal 93.1% | COLO 205 colon 88.8% | DU-145 prostate 106% | K-562 leukemia 86.4% | MALME-3M melanoma 69.7% | MDA-MB-231 breast 100% | RXF 393 renal 143% | SF-268 CNS 87.9% | SF-295 CNS 92% | SF-539 CNS 90.3% | UACC-257 melanoma 92% | M14 melanoma 95.7% | HCT-15 colon 96.7%

CCCCC1Nc2nc(SC)n(C)c(=O)c2CN(Cc2ccccc2)C1=O (stereo not given)
inactive: NCI-H23 lung 98.4% | NCI-H226 lung 84.9% | NCI-H322M lung 90.6% | HOP-62 NSCLC 97.9% | NCI-H460 lung 104% | NCI-H522 lung 76% | A549/ATCC NSCLC 94.5% | 786-0 renal 78.4% | COLO 205 colon 112% | DU-145 prostate 112% | K-562 leukemia 141% | MALME-3M melanoma 132% | MDA-MB-231 breast 94.5% | RXF 393 renal 77.2% | SF-268 CNS 100% | SF-295 CNS 94.9% | SF-539 CNS 85.2% | UACC-257 melanoma 90.1% | M14 melanoma 89.8% | HCT-15 colon 81.9%

COc1ccc2c3c(c(OCCCN(C)C)nc2c1)-c1ccc(Cl)cc1C3=O
inactive: NCI-H226 lung 32.1% | DU-145 prostate 15.3% | SF-268 CNS 43.9% | SF-295 CNS 86% | SF-539 CNS 13.9% | UACC-257 melanoma 86.9%
active: NCI-H23 lung -2.72% | NCI-H322M lung 3.92% | HOP-62 NSCLC 10% | NCI-H460 lung -81.2% | NCI-H522 lung -64.3% | A549/ATCC NSCLC -64.1% | 786-0 renal -40.3% | COLO 205 colon -45.2% | K-562 leukemia -59% | MALME-3M melanoma -57.5% | MDA-MB-231 breast -62.3% | RXF 393 renal -91.9% | M14 melanoma -59.2% | HCT-15 colon -89.4%

COc1ccc(C(=O)Nc2nc(-c3ccc(Cl)cc3)cs2)cc1
inactive: NCI-H23 lung 114% | NCI-H226 lung 95.6% | NCI-H322M lung 86.8% | HOP-62 NSCLC 90.8% | NCI-H460 lung 105% | NCI-H522 lung 105% | A549/ATCC NSCLC 100% | 786-0 renal 108% | COLO 205 colon 102% | DU-145 prostate 111% | K-562 leukemia 104% | MALME-3M melanoma 111% | MDA-MB-231 breast 105% | RXF 393 renal 97.1% | SF-268 CNS 105% | SF-295 CNS 97.5% | SF-539 CNS 93% | UACC-257 melanoma 98.5% | M14 melanoma 113% | HCT-15 colon 94.9%

Nc1ccc(C2=Nc3cccc4cccc(c34)S2)cc1
inactive: NCI-H23 lung 86.9% | NCI-H226 lung 59.3% | NCI-H322M lung 88.1% | HOP-62 NSCLC 83.6% | NCI-H460 lung 89.5% | NCI-H522 lung 82.7% | A549/ATCC NSCLC 81.5% | 786-0 renal 121% | COLO 205 colon 100% | DU-145 prostate 98.2% | K-562 leukemia 88.3% | MALME-3M melanoma 94.5% | MDA-MB-231 breast 60% | RXF 393 renal 107% | SF-268 CNS 88.9% | SF-295 CNS 73% | SF-539 CNS 102% | UACC-257 melanoma 84.3% | M14 melanoma 83.9% | HCT-15 colon 54.5%

CC(C)C(=O)Cc1cnccn1
inactive: NCI-H23 lung 93.7% | NCI-H226 lung 110% | NCI-H322M lung 103% | HOP-62 NSCLC 106% | NCI-H460 lung 103% | NCI-H522 lung 109% | A549/ATCC NSCLC 96.5% | 786-0 renal 109% | COLO 205 colon 113% | DU-145 prostate 111% | K-562 leukemia 114% | MALME-3M melanoma 111% | MDA-MB-231 breast 119% | RXF 393 renal 106% | SF-268 CNS 114% | SF-295 CNS 91% | SF-539 CNS 105% | UACC-257 melanoma 97.8% | M14 melanoma 112% | HCT-15 colon 107%
